Source: PubChem
An excerpt weighted towards active compounds, which were near 3.6% of everything screened.
BoNT F protease: BoNT F light chain protease inhibition; Multiplex microsphere protease cleavage assay, flow cytometry; AID 588497; 360,000 tested, 0.22% active; inhibition, % at 10 µM; in the data active = inhibition above about 35%, passing the limit was not always enough; inconclusive = no clear call, values can overlap the other calls; also: plate controls were buffer without enzyme for full effect and enzyme alone for no effect
BoNT-A LC inh2: inhibitors of Botulinum neurotoxin A light chain protease; multiplex microsphere protease substrate cleavage, flow cytometry; inhibition, % at 10 µM; 360,000 tested, 0.17% active; AID 588499; also: plate controls were buffer without enzyme for full effect and enzyme alone for no effect
MazEF act: MazEF (E. coli) toxin RNase activation. P0AE70. FAM/BHQ RNA-DNA oligo cleavage fluorescence, 5 h. activation, % at 20 µM. 350,000 tested, 0.32% active; in the data active = activation above about 50%
Target sequence (P0AE70 whole entry, looked up): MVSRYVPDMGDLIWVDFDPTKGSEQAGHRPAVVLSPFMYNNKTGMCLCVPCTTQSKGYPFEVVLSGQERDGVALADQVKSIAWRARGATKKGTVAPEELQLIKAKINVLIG
Autofluor counter: compound fluorescence in toxin protease inhibitor counterscreen | compound autofluorescence counterscreen, microsphere flow cytometry; active compounds read high | 360,000 tested, 3.1% active | AID 624483 | fluorescence intensity (no concentration beside the values); in the data active = fluorescence intensity above about 16000; inconclusive = no clear call, values can overlap the other calls
Anthrax LF inh2: blocks Bacillus anthracis lethal factor protease; 360,000 tested, 0.12% active; multiplex microsphere protease cleavage assay, LF; inhibition, % at 10 µM; also: plate controls were buffer without enzyme for full effect and enzyme alone for no effect
* hit, by the source's call; i = inactive; ? = inconclusive; . = not tested or not shown. Rule as the data show it, unless noted: active = inhibition above about 30%; inconclusive = no clear call, values can overlap the other calls; inactive = below that.

SMILES	BoNT F protease	BoNT-A LC inh2	MazEF act	Autofluor counter	Anthrax LF inh2
Cc1nc2cc(-c3cccs3)[nH]n2c(=O)c1C	5	4	1	17502*	-7
Cc1cc(C)cc(NC(=O)c2cccn2-c2ncc(C(F)(F)F)cc2Cl)c1	-7	?	-7	25062*	-3
CCN(CC)S(=O)(=O)c1ccc(F)cc1	-2	?	-2	17034*	0
COc1ccc(C(=O)OCC(=O)Nc2ccc(OC(F)F)cc2)c(OC)c1	2	1	2	16151*	3
O=C(COC(=O)CCc1ccc(S(=O)(=O)N2CCOCC2)cc1)Nc1ncc(C(F)(F)F)cc1Cl	-9	-5	-1	25667*	0
CCn1c(CSc2nc3ccccc3s2)nnc1SCC(=O)NCC(=O)OC	-1	0	-7	20468*	-3
Clc1ccc(OCCOCCNCc2ccccc2)cc1Cl	?	-2	11	4363	11
O=C(O)/C=C/C(=O)NNC(=O)c1ccccc1Br	6	5	1	20690*	-16
COc1ccc(N/C=C2\C(=O)CCc3c2oc2cc(Cl)c(O)c(Cl)c32)cc1	-15	0	120*	3921	-5
CCCSc1nc2c(c(=O)n(C)c(=O)n2C)n1C	-4	-8	15	3002	-8
CCCCCCn1c(=O)n2n(c1=O)C[C@]1(OC(=O)NCC3CCCCC3)CN(S(=O)(=O)c3ccc(C)cc3)C[C@]1(O)C2	0	0	6	2805	-2
Cc1nc(N2CCCC2)c2nnn(Cc3ccccc3Cl)c2n1	5	4	-5	20754*	0
COc1ccc(NC(=O)CCN2CCN(c3ccccc3F)CC2)c(OC)c1	?	-3	2	3034	0
Cc1nc2cc(C(=O)N3CCc4ccccc43)ccc2n1-c1ccc(F)c(F)c1	0	0	3	2582	0
C=CCn1c(=S)[nH]c2cc(-c3ccccc3)sc2c1=O	3	2	-6	4978	-1
CC(NC(=O)/C=C/c1ccco1)c1nc2ccccc2n1Cc1cccc(Cl)c1 (centres undefined)	-2	0	-4	1988	2
Cc1ccc(C(O)c2nc3ccccc3n2C)cc1 (centres undefined)	35*	-2	3	4123	-18
COc1ccc(OCc2ccc(C(=O)NN)cc2)cc1	-3	0	-5	19696*	-1
CS(=O)(=O)Nc1ccc(C(=O)Nc2ccc3c(c2)OCCO3)cc1	2	1	-5	20301*	1
Cc1cc2cc(CNC(=S)Nc3ccc(OC(F)F)cc3)ccc2n1C	-126	66*	19	1428	-111
COc1cccc2cc(C(=O)NCC3CCCO3)c(=O)oc12 (centres undefined)	-5	-1	0	3351	-2
O=C(Nc1c(C(=O)N2CCCC2)cnn1-c1ccccc1)c1cccc(F)c1	-4	?	3	21118*	2
COc1ccc(OC)c(NC(=O)c2cccc(NC(=O)c3ccco3)c2)c1	-6	0	6	3549	0
CC(C)CCOP(=O)(c1ccc(N(C)C)cc1)C(O)c1ccccn1 (centres undefined)	0	1	4	16641*	3
COCCn1c(=S)[nH]c2cc(C(=O)NCCCN3CCOCC3)ccc2c1=O	-2	-2	-5	22856*	0
SMILES	BoNT F protease	BoNT-A LC inh2	MazEF act	Autofluor counter	Anthrax LF inh2
COc1cc(NC(=O)c2ccc(F)cc2)ccc1NC(=O)c1cc2ccccc2o1	.	.	-23	.	.
CCC(C)C1Nc2ccc(C(=O)NCCc3ccc(OC)c(OC)c3)cc2NC1=O (centres undefined)	-14	1	6	4008	4
COc1ccccc1CN(C)C(=O)CN1C(=O)c2ccccc2C1=O	4	0	11	3684	-16
COC(=O)c1c(C)[nH]c(C(=O)COC(=O)CCNS(=O)(=O)c2cccc(C(F)(F)F)c2)c1C	-3	-1	-4	6771	-2
CCOC(=O)N1C2c3ccccc3C(c3ccccc32)N1C(=O)OCC	-4	0	2	3585	-8
CN(C)CCCNCCCNC(=O)/C(=N\O)c1ccccn1	-3	?	2	22814*	0
Cc1cccc(C)c1NC(=O)Nc1nnc([C@@H]2C[C@H](O)[C@@H](CO)O2)s1	5	0	.	3504	0
CCOC(=O)C1=CCC(c2cccs2)N(S(=O)(=O)c2ccc(C)cc2)C1 (centres undefined)	-18	-1	.	5914	-13
O=C(CNC(=O)c1ccc2c(=O)n3c(nc2c1)CCC3)Nc1ccc(F)c(F)c1	0	-4	-1	6568	-2
COc1cc(OC)cc(C(=O)NC(C(=O)Nc2ccc3nc(C)sc3c2)C(C)C)c1 (centres undefined)	0	0	10	7926	-10
CC(C)(C)NC(=O)CN(C(=O)C1(C)CC(=O)N=C2C=CC=CN21)C1CCCC1 (centres undefined)	-7	-5	2	23762*	-4
COc1ccccc1NC(=O)CSc1nnc(-c2ccco2)n1Cc1ccco1	-1	0	2	19643*	0
COC(=O)C1=C(O)CSC1=Nc1cccc(C(F)(F)F)c1	-2	-2	-11	17678*	0
COc1ccc2c(c1)CC1(CN2C)C(=O)NC(=O)N(c2ccc(C)cc2)C1=O (centres undefined)	-6	1	-2	4274	-3
CN(C(=O)CSc1nc2c(c(=O)[nH]1)CCCC2)C1CCCCC1	4	?	2	20234*	-1
CCOC(=O)c1c(NC(C)=O)sc2c(O)cccc12	-6	-5	3	21384*	0
O=C(COC(=O)COc1ccc2ccccc2c1)NCC(F)(F)F	37*	4	16	4574	-6
CCOC(=O)c1cnc(-n2nc(C)cc2C)nc1NC1CCCC1	?	1	4	3914	19
CC(=O)Nc1ccc(S(=O)(=O)NCCC(=O)OCc2ccc([N+](=O)[O-])cc2)cc1	1	1	0	5683	1
CCC(=O)Nc1ccc(Oc2ccc3c(c2)C(=O)N(c2ccc(O)cc2)C3=O)cc1	1	?	3	21982*	0
CCOC(=O)C1CCCN(C(=O)c2cn(C)c3ccc(S(=O)(=O)N4CCCC4)cc3c2=O)C1 (centres undefined)	4	?	6	21667*	0
CCCOc1ccc(C(CC(=O)O)NC(=O)C23CC4CC(CC(C4)C2)C3)cc1 (centres undefined)	0	0	-9	23418*	-1
Cc1cc2n(n1)SC(Nc1cc(Cl)ccc1Cl)N2 (centres undefined)	1	0	-14	20196*	-6
Cc1ccc(-n2ncc(C(=O)N3CCc4ccccc4C3)c2NC(=O)c2ccco2)cc1C	1	1	0	23443*	-2
N#Cc1cccc(NC(=O)CCc2ccc(S(=O)(=O)N3CCOCC3)cc2)c1	2	0	10	4222	-2
CCN(CC)CCOc1ccc(-c2c(C)c3c(ccc4ccccc43)oc2=O)cc1	2	0	15	3636	3
CC(C)Oc1cccc(-c2cc(C(=O)NN3CCOCC3)c3ccccc3n2)c1	8	0	2	5636	-4
Cc1[nH]c2ccccc2c1C(=O)/C=C/c1ccccc1Cl	-1	-1	51*	2218	-1
